For 13 compounds, Kd results are on record in publication PMC5540273 (PLoS ONE, 2017).

The structures appear in SMILES notation.

What is called Kd is the constant that tells how readily two partners part at equilibrium. Lower therefore signals higher affinity.

The subject of one assay is T1, LKB1.
T1 construct: gene STK11

The next assay deals with T2, LOK.
T2 construct: gene STK10

Another assay concerns T3, MEK1.
T3 construct: gene MAP2K1
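Also: kd values determined as follow-up on hits from a single-replicate KINOMEscan panel screen.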

On to `CCn1c(-c2nonc2N)nc2ccccc21` [SB-693162/GW549034], for which the figures for the Kd in the assay on LATS2 and with LRRK2 were 1.8 µM and greater than 10 µM, respectively. As for `Nc1ncnc2c1ncn2-c1cccc2ccccc12` [SKF-97184], in the assay on LKB1, the Kd is greater than 10 µM.

In the assay on LOK, `Cc1nnc(-c2ccc(C)c(-c3ccc(C(=O)O)cc3)c2)o1` [GW608005] displayed a Kd greater than 10 µM. Same read-out and setting: the value for `COc1cc2ncn(-c3cc(OCc4ccncc4Br)c(C(N)=O)s3)c2cc1OC` [GW854278] was 0.5 µM.

Consider `Cc1ccccc1COc1cc(-n2cnc3cc(Cl)ccc32)sc1C(N)=O` [GW813349], for which the Kd in the assay on LRRK2 is greater than 10 µM. With `Nc1n[nH]c2nnc(-c3ccccc3)c(-c3ccccc3)c12` [GW554060], the equilibrium dissociation constant (Kd) in the assay on LYN is greater than 10 µM.

With `CCS(=O)(=O)c1ccc(OC)c(Nc2ncc(-c3ccc(F)cc3)o2)c1.Cl` [GW591947], the Kd with MAK is greater than 10 µM. For the compound `Cc1nnc(-c2ccc3ncn(-c4ccc(S(C)=O)cc4)c3c2)o1` (centres unmarked), the dissociation constant (Kd) with MAP4K2 was greater than 10 µM.

`CN1C(=O)C(Nc2cc(Cl)c(O)c(Cl)c2)=C(c2ccc(Cl)cc2)C1=O` [SB-404321] had a Kd in the assay on MAPKAPK2 greater than 10 µM. On to `Cc1cccc(-c2nc(Nc3ccc4c(cnn4C)c3)c3ccccc3n2)n1` [GW876731], for which, in the assay on MAST1, the equilibrium dissociation constant (Kd) is greater than 10 µM. Still for that read-out and setting: in the case of `CN1C(=O)C(Nc2ccccc2)=C(c2ccccc2)C1=O` [SB-300079] it was greater than 10 µM. In the case of `Cn1c(=O)c(F)c(Nc2ccc(I)cc2F)c2c(=O)n(OC[C@H](O)CO)cnc21`, the Kd in the assay with MEK1 was 0.034 µM. Still for that read-out and setting: in the case of `COc1cc2nccc(Nc3cccc(Oc4ccccc4)c3)c2cc1OC.Cl` [GW284543] it was 0.1 µM.
